We go through 16 molecules from PubChem BioAssay (NCI).

Test systems include T-47D breast; BT-549 breast; MDA-MB-435 melanoma; SW-620 colon; MCF7 breast; HCT-116 colon; HCC-2998 colon; KM12 colon.
What all share (test): NCI-60 one-dose screen, 48 h (100 = growth as untreated, 0 = no growth, -100 = all killed)
Conditions in all cases: 10 µM unless noted

The panel holds about 83,000 compounds, 20% with a hit somewhere; the sample as a whole holds those more often.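 Values shown are percent growth following 48 h exposure of cells in 96-well plates to a single concentration of compound; below 10 was considered active.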 Values without a mark were called inactive. Calls of active or inactive are those of the source.

With `NC(=O)c1cnc(Nc2cccc(N)c2)nc1NCCCNC(=O)C1CCC1`, the growth in the test on T-47D breast is 106%; with BT-549 breast, 26.7%; in the test with MDA-MB-435 melanoma, 82.6%; with SW-620 colon, 86.8%; with MCF7 breast, 74.7%; with HCT-116 colon, 65.5%. Further, the growth is 103% with HCC-2998 colon and 74.8% in the test on KM12 colon.
On to `CNC(=O)c1ccccc1Nc1nc(Nc2cc(OC)c(OC)c(OC)c2)ncc1Br`, for which the growth was -25.2% (active) in the test on T-47D breast; -93.5% (active) in the test on BT-549 breast; 6.45% (active) in the test with MDA-MB-435 melanoma; 5.27% (active) in the test on SW-620 colon; 1.48% (active) in the test with MCF7 breast; 1.45% (active) in the test with HCT-116 colon. The growth with HCC-2998 colon was -32.5% (active); in the test on KM12 colon, 7.57% (active).
For `CCN1C(=O)N(CC)C2C1NC(=S)N2/N=C/c1ccc(C(F)(F)F)cc1` (stereo not given), the growth with T-47D breast is 74.7%; with BT-549 breast, 71%; with MDA-MB-435 melanoma it was 4.45% (active); in the test on SW-620 colon, 55.3%; with MCF7 breast, 33.2%; with HCT-116 colon, 54.9%. In addition, the growth with HCC-2998 colon is 74%; in the test on KM12 colon, 56%.
As to `COc1cc(-c2nc3sccn3c2-c2ccnc(NCCNS(=O)(=O)c3ccc(Cl)cc3)n2)ccc1F`, the growth with T-47D breast was 1.61% (active); in the test on BT-549 breast it was 30.9%; with MDA-MB-435 melanoma, 9.48% (active); in the test with SW-620 colon it was 50.6%; with MCF7 breast, 17.7%; in the test with HCT-116 colon, 20.9%. Besides, the growth is 66.5% in the test on HCC-2998 colon and 17% in the test on KM12 colon.
Regarding `Cc1ccc(C2CC(c3nc(-c4ccc(Cl)cc4)oc3C)=NN2C(=O)c2ccncc2)cc1` (stereo not given), the growth in the test with T-47D breast was 77.7%; with BT-549 breast, 96%; with MDA-MB-435 melanoma it was 88.7%; in the test with SW-620 colon it was 93.4%; with MCF7 breast it was 84.1%; in the test with HCT-116 colon, 94.8%. The growth with HCC-2998 colon was 97.6%; in the test on KM12 colon, 88.3%.
Take `CC(=O)c1sc2sc(C(C)=O)c(C)c2c1C`: the growth in the test on T-47D breast was 89%; in the test on BT-549 breast, 105%; in the test with MDA-MB-435 melanoma it was 102%; in the test with SW-620 colon it was 102%; in the test with MCF7 breast, 73.1%; in the test on HCT-116 colon, 83.1%. In addition, the figures for the growth with HCC-2998 colon and in the test on KM12 colon were 102% and 107%, respectively.
With `C[C@]1(O)CC(=O)[C@]2(O)C3=C(C=C[C@]2(O)C1)C(=O)c1c(O)cccc1C3=O`, the growth in the test on T-47D breast is -45.5% (active); in the test on BT-549 breast, 45.2%; in the test on MDA-MB-435 melanoma, -79.8% (active); in the test with SW-620 colon, -55.5% (active); with MCF7 breast, -60.2% (active); in the test with HCT-116 colon, -32.1% (active). In addition, the growth with HCC-2998 colon was 94.7%; in the test with KM12 colon it was 77.8%.
In the case of `Cc1ccc(-c2nc(-c3cn(C)c4ncccc34)cs2)cc1`, the growth with T-47D breast is -3.08% [100 µM] (active); with BT-549 breast, -42.1% [100 µM] (active); in the test with MDA-MB-435 melanoma, -39.5% [100 µM] (active); in the test on SW-620 colon, -11.6% [100 µM] (active); with MCF7 breast, -18% [100 µM] (active); with HCT-116 colon, -73.1% [100 µM] (active). In addition, the growth in the test on HCC-2998 colon was -67.9% [100 µM] (active); in the test on KM12 colon, -55.5% [100 µM] (active).
Regarding `COc1ccc2c(c1)c(/C(O)=C1\COC(=O)C1=O)cn2Cc1ccc(F)cc1`, the growth in the test on T-47D breast was 114%; in the test with BT-549 breast, 110%; with MDA-MB-435 melanoma, 109%; in the test with SW-620 colon, 101%; in the test with MCF7 breast, 107%; in the test on HCT-116 colon it was 104%. In the test on KM12 colon, the growth is 109%.
As to `COc1ccc(/C=C2\COc3ccc(O)cc3C2=O)cc1`, the growth was 87.9% in the test with T-47D breast; 87.8% in the test with BT-549 breast; 78.7% in the test with MDA-MB-435 melanoma; 84.6% in the test on SW-620 colon; 15.4% with MCF7 breast; 77.7% in the test with HCT-116 colon. The growth in the test on KM12 colon was 58%.
With `O=C(O)COc1ccc(Cl)c(Cl)c1`, the growth in the test on T-47D breast was 95.7%; in the test on BT-549 breast it was 120%; with MDA-MB-435 melanoma, 104%; in the test on SW-620 colon, 109%; in the test with MCF7 breast, 108%; in the test on HCT-116 colon it was 109%. Further, the growth in the test with KM12 colon was 110%.
For the molecule `COc1cc(/C=N/Nc2ccc(Br)cc2)cc(OC)c1OC`, the growth with T-47D breast is 30.8%; with BT-549 breast, 95.1%; in the test on MDA-MB-435 melanoma, 39.5%; with SW-620 colon, 46.8%; with MCF7 breast, 51%; in the test on HCT-116 colon, 60.8%. Also, in the test on KM12 colon, the growth was 16.3%.
As to `Cc1ccc(/C=C/C(=O)c2cccc(OCCCOc3cccc(C(=O)/C=C/c4ccc(C)cc4)c3)c2)cc1`, the growth in the test with T-47D breast was 58.4%; in the test on BT-549 breast, 79.7%; in the test on MDA-MB-435 melanoma it was 89.3%; in the test on SW-620 colon it was 68.1%; in the test on MCF7 breast, 2.54% (active); in the test on HCT-116 colon, 18.3%. Also, the growth with KM12 colon was 78.8%.
For `CCOC(=O)C(=CNc1cnc(Nc2ccc(N3CCOCC3)cc2)nc1Oc1ccc(OC)cc1)C(=O)OCC`, the growth in the test with T-47D breast was 84.7%; in the test with BT-549 breast, 77.3%; with MDA-MB-435 melanoma, 61.7%; in the test on SW-620 colon, 46.8%; with MCF7 breast, 61.3%; in the test with HCT-116 colon, 11.4%. Besides, in the test on KM12 colon, the growth was 76.8%.
`COc1cccc(NCc2nnc(Nc3ccc(Cl)cc3)c3ccccc23)c1`: the growth with T-47D breast is -8.49% (active); in the test with BT-549 breast, -12.2% (active); in the test with MDA-MB-435 melanoma, -10.3% (active); in the test on SW-620 colon it was 11.9%; in the test on MCF7 breast, -1.96% (active); in the test with HCT-116 colon it was -44.2% (active). In addition, in the test on KM12 colon, the growth is -24.9% (active).
As for `Cc1cccc[n+]1C1c2ccccc2-c2ccccc21`, the growth is 60.8% in the test with T-47D breast; 86.8% in the test with BT-549 breast; 102% in the test on MDA-MB-435 melanoma; 103% with SW-620 colon; 95.1% in the test on MCF7 breast; 78.5% with HCT-116 colon. The growth in the test on KM12 colon was 101%.
